Data taken from PubChem BioAssay AID1159580 (chemical genetic matrix, 2015).
Out of some 5,500 compounds screened, about 2,000 (36%) were called active. Roughly 18% stayed inconclusive and do not appear here. Cut-off read from the data, not from the text of the source: active = normalized growth mostly below about 0.91 (no sharp cut-off); inconclusive = no clear call, values can overlap the other calls; inactive = mostly above about 0.92. Some of the results follow.

Assay: chemical genetic growth profiling, strain panel (AID 1159580);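 note: tested at 20 µM; growth read once vehicle control cultures reached saturation at 30 °C; 1 = growth at the plate median or of vehicle wells; lower values mean less growth of the strain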
Conditions: S. cerevisiae deletion strains, growth OD

Measured: normalized growth

Cc1ccc(C(O)(c2ccccc2)c2ccccc2)c2ccccc12
inactive: locus YAR019C, strain CDC15, hits give low values 0.992 | locus YBL105C, strain PKC1, hits give low values 0.985 | locus YBR135W, strain CKS1, hits give low values 0.98 | locus YBR136W, strain MEC1, hits give low values 0.983 | locus YBR160W, strain CDC28, hits give low values 0.985 | locus YDL017W, strain CDC7, hits give low values 0.992 | locus YDL028C, strain MPS1, hits give low values 0.985 | locus YDL101C, strain DUN1, hits give low values 0.97 | locus YDL108W, strain KIN28, hits give low values 0.981 | locus YDL132W, strain cdc53, hits give low values 0.976 | locus YDL214C, strain PRR2, hits give low values 0.963 | locus YDR052C, strain DBF4, hits give low values 0.992 | locus YDR054C, strain cdc34, hits give low values 0.988 | locus YDR226W, strain ADK1, hits give low values 0.983 | locus YDR477W, strain SNF1, hits give low values 0.975 | locus YER123W, strain YCK3, hits give low values 1 | locus YER133W, strain GLC7, hits give low values 0.998 | locus YFL009W, strain cdc4, hits give low values 0.982 | locus YFL029C, strain CAK1, hits give low values 0.993 | locus YFR003C, strain YPI1, hits give low values 0.988 | locus YFR019W, strain FAB1, hits give low values 0.952 | locus YFR028C, strain CDC14, hits give low values 0.979 | locus YGR040W, strain KSS1, hits give low values 0.947 | locus YGR052W, strain FMP48, hits give low values 0.982 | locus YGR092W, strain DBF2, hits give low values 0.907 | locus YHR030C, strain SLT2, hits give low values 1.02 | locus YHR079C, strain IRE1, hits give low values 0.996 | locus YHR082C, strain KSP1, hits give low values 1 | locus YHR205W, strain SCH9, hits give low values 0.858 | locus YIL147C, strain SLN1, hits give low values 0.993 | locus YJL095W, strain BCK1, hits give low values 0.904 | locus YJL128C, strain PBS2, hits give low values 0.926 | locus YJL157C, strain FAR1, hits give low values 0.997 | locus YJR016C, strain ILV3, hits give low values 0.995 | locus YJR066W, strain TOR1 (second series), hits give low values 0.963 | locus YJR066W, strain TOR1, hits give low values 1.01 | locus YKL048C, strain ELM1, hits give low values 0.965 | locus YKL067W, strain YNK1, hits give low values 0.975 | locus YKL101W, strain HSL1, hits give low values 0.953 | locus YKL193C, strain SDS22, hits give low values 0.989 | locus YKL203C, strain TOR2, hits give low values 1.01 | locus YLR113W, strain HOG1, hits give low values 0.936 | locus YLR133W, strain CKI1, hits give low values 0.949 | locus YLR403W, strain SFP1, hits give low values 0.916 | locus YML070W, strain DAK1, hits give low values 0.959 | locus YMR001C, strain CDC5, hits give low values 0.988 | locus YMR205C, strain PFK2 (second series), hits give low values 0.976 | locus YMR277W, strain FCP1, hits give low values 0.991 | locus YNL006W, strain LST8, hits give low values 0.984 | locus YNL020C, strain ARK1, hits give low values 0.955 | locus YNL161W, strain CBK1, hits give low values 0.98 | locus YNL183C, strain NPR1, hits give low values 0.987 | locus YNL207W, strain RIO2, hits give low values 0.991 | locus YNL222W, strain SSU72, hits give low values 0.983 | locus YNL307C, strain MCK1 (second series), hits give low values 0.904 | locus YOL078W, strain AVO1, hits give low values 0.979 | locus YOL136C, strain PFK27, hits give low values 0.929 | locus YOR061W, strain CKA2, hits give low values 0.979 | locus YOR119C, strain RIO1, hits give low values 1.05 | locus YOR231W, strain MKK1, hits give low values 0.966 | locus YOR329C, strain SCD5, hits give low values 0.992 | locus YPL031C, strain PHO85, hits give low values 0.983 | locus YPL153C, strain RAD53, hits give low values 1 | locus YPL204W, strain HRR25, hits give low values 0.956 | locus YPL209C, strain IPL1, hits give low values 0.983 | locus YPL256C, strain CLN2, hits give low values 1.04 | locus YPR025C, strain CCL1, hits give low values 0.99 | locus YPR106W, strain ISR1, hits give low values 0.97 | locus YPR111W, strain DBF20, hits give low values 0.953 | strain NNK1, hits give low values 0.976 | strain TSCII, hits give low values 0.982
